The source of these data is PubChem BioAssay (NCATS).

Test [1] deals with Luciferin 4-monooxygenase (Photinus pyralis) (UniProt P08659). Nature of the test: Biochemical firefly luciferase enzyme assay for NPC (AID 624030). Also: nearly all actives have a fitted effect of over 70% in size. Also: potency is read from the fitted curve at half-maximal effect. In short, it runs like this: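 Direct inhibition of firefly luciferase enzyme (10 nM final, 50 mM Tris Acetate) assessed by luminescence within 5 minutes. Percent activity scaled between DMSO and PTC124 positive control, with concentration-effect curves classified by fit quality and response.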
Luciferin 4-monooxygenase (Photinus pyralis), sequence (P08659 whole entry, looked up): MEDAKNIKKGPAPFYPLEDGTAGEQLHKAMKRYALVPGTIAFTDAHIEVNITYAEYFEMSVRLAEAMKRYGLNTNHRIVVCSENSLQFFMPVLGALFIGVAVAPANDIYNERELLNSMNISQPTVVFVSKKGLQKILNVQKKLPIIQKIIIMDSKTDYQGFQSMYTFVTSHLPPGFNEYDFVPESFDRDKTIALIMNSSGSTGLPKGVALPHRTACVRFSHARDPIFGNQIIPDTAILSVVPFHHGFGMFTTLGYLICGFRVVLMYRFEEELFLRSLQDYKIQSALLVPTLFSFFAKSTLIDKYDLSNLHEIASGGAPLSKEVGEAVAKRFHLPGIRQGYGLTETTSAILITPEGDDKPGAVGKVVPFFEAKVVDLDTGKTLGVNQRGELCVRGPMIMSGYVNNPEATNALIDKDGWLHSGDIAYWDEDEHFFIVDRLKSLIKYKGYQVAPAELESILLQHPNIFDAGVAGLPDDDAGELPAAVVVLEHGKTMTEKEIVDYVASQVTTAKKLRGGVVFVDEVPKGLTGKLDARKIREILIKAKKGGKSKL

A short description of test [2]: S16 Schwann cell viability assay (CellTiter-Glo assay) (AID 624031).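 Also: native untransfected S16 rat Schwann cells; cellular ATP luminescence as a viability measure; series mostly up to about 58 µM; nearly all actives have a fitted effect of over 70% in size.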 The method in brief:
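Parental S16 cells, 24 h compound, 37 °C. ATP-luminescence viability; DMSO = 0% activity, empty wells as reference; curves classified by fit quality and efficacy.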

Test [3] in a line: S16 Schwann cell PMP22 intronic element firefly luciferase assay (AID 624032). Also: series mostly up to about 58 µM; nearly all actives have a fitted effect of over 30% in size. In short, it runs like this:
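Luciferase reporter of PMP22 intronic-element expression in stably transfected S16 rat Schwann cells, read by ONE-Glo luminescence after 24 h compound exposure at 37 C. Activity scaled between DMSO (0%) and positive-control PTC124; concentration-effect curves quality-classified.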

Test [4] in a line: S16 Schwann cell PMP22 intronic element beta-lactamase assay (AID 624044; calls by dose curve; also: nearly all actives have a fitted effect of over 15% in size). In short, it runs like this:
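Beta-lactamase reporter under a PMP22 intronic regulatory element in stable S16 rat Schwann cells; 24 h compound exposure. 460 nm blue signal normalized between DMSO (0%) and potassium clavulanate, with 535 nm FRET tracking viability; curves classed by r2 and response.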

For test [5], the target named is Glutaminase kidney isoform, mitochondrial (Homo sapiens) (UniProt O94925). Nature of the test: qHTS for Inhibitors of Glutaminase (GLS): LOPAC Validation (AID 624146).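 Also: glutamate product detected by oxidase and peroxidase coupled Amplex red fluorescence gain; series mostly up to about 46 µM; nearly all actives have a fitted effect of over 60% in size.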 In short, it runs like this: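 Assay buffer: 45 mM KH2PO4 pH 8.2, 0.02% Tween-20. hKGA acts on L-glutamine (1 mM solution added); product glutamate is reported by an oxidase/peroxidase Amplex Red coupling, with fluorescence taken at baseline and 30 min.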
Glutaminase kidney isoform, mitochondrial (Homo sapiens), sequence (O94925 whole entry, looked up, canonical isoform): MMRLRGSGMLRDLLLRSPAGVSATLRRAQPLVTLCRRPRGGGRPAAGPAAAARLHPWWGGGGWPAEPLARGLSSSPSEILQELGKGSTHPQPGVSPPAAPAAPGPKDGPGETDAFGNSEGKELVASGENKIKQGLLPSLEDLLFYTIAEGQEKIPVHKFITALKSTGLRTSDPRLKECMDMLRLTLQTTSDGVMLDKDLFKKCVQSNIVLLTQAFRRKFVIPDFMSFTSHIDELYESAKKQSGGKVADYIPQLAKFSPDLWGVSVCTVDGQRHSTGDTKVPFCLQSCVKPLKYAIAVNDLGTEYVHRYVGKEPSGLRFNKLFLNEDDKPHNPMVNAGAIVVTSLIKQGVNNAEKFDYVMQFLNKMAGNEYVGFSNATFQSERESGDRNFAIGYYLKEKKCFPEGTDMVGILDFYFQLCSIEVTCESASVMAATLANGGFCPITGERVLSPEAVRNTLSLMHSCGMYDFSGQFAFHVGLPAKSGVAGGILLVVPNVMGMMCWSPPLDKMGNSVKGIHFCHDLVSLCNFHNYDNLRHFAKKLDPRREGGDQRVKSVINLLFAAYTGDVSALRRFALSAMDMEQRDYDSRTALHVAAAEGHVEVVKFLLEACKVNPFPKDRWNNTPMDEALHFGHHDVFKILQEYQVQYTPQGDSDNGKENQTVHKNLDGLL

Test [6] in a line: qHTS of Trypanosoma Brucei Inhibitors: LOPAC Validation (AID 624147). The method in brief:
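Readout: single end-point luminescence (Kinase-Glo Plus, 10 min). Reaction conditions were TbPYK/substrate plus 130 uM ADP, 45 min at RT, pH 7.2 TEA buffer. No-enzyme wells served as controls, and data were normalized before concentration-response fitting.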

A short description of test [7]: qHTS of Nrf2 Activators: LOPAC Validation (AID 624149). The method in brief:
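Luciferase signal from ARE activation, read with Steady-Glo after 30 min at room temperature. Compounds were pin-transferred onto AREc32_Fluc cells (1000/well, OPTI-MEM/5% FBS, seeded overnight) and left 24 hr at 37 deg C.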

The nature of test [8]: HTS Assay for Allosteric Antagonists of the Human D2 Dopamine Receptor: Hit Validation in HTRF (AID 624455). Also: potency is read from the fitted curve at half-maximal effect.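 Also: stable D1 dopamine receptor cell line scored for blocking the D1 response.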 The method in brief:
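Inhibition of the D1-mediated response was measured by HTRF. Cells used were a line stably expressing the D1 dopamine receptor.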

In test [9] the target is Glucagon-like peptide 1 receptor (Homo sapiens) (UniProt P43220). Kind of test: qHTS of GLP-1 Receptor Agonists: LOPAC Validation (AID 624148).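 Also: luminescence from a luciferase reporter switched on by cAMP; higher luminescence signal means agonism.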 The method in brief:
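Agonism scored as increased luciferase luminescence driven by cAMP in HEK293 clones carrying GLP-1R. Cells settled 12 hours, received compound for 4-6 hr at 37 deg C, 5% CO2, and were read after 12 min detection reagent at RT.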

Records with an inconclusive call do not appear. Entries that show only a call come without a potency. The source made the active and inactive calls. Unless noted, calls follow the shape of the dose curve; as a rule, active = well fitted curve in the direction sought with a large enough effect; inconclusive = small, poorly fitted or top-dose-only effect, or another doubt; inactive = no such curve, though single readings can be large; an effect the other way counts as inactive or inconclusive.

Glucagon-like peptide 1 receptor (Homo sapiens), sequence (P43220 whole entry, looked up): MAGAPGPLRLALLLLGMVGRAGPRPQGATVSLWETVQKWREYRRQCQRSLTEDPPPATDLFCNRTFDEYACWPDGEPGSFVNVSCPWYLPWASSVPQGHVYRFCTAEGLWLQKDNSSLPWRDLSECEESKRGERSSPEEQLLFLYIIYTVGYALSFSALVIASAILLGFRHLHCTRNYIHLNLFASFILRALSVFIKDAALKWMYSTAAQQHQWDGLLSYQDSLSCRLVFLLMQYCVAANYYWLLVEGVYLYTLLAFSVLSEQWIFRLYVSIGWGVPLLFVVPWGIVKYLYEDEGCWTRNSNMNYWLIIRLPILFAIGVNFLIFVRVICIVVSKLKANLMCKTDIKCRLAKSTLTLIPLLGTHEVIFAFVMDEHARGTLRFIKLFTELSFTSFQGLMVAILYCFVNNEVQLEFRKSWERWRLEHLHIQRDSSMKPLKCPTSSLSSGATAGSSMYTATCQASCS

On to `NNc1ccccc1`, for which the Potency entry in [1] and in test [3] was “inactive” in each case. The result in [2] was inactive.
Consider `Nc1ccc([As](=O)(O)O)cc1`, for which the Potency entry in test [1] and in test [3] was “inactive” in each case. For the same compound, the result in test [2] and in test [4] was inactive.
Turning to `Clc1ccc2c(c1)C(c1ccccc1)=NCc1nncn1-2`, the Potency result in [1] and in test [3] was “inactive” in each case. For the same compound, the compound was classed as inactive in test [4].
For the compound `O=C1Nc2ccc(Cl)cc2C(c2ccccc2Cl)=NC1O` (stereo unspecified), the Potency result in test [1] and in [3] was “inactive” each time. The call in test [4] was inactive.
Turning to `COC1CC(=C(c2cccs2)c2cccs2)C[N+](C)(C)C1` (stereo unspecified), the Potency result in test [1] and in [3] was “inactive” in each case. Further, the compound was called inactive in test [2].
`CCCCCCC(=O)CCCCCC/C=C/C[C@@H](O)[C@H](O)[C@@](N)(CO)C(=O)O`: in test [2], the compound was classed as inactive.
For the compound `O=C1c2ccccc2C(=O)C1C(=O)C(c1ccccc1)c1ccccc1`, the Potency result in test [1] and in test [3] was “inactive” in each case. The compound was classed as inactive in test [4].
On to `CC(C)(C)NCC(O)c1ccccc1Cl` (stereo unspecified), for which the call in test [2], in [6] and in test [7] was inactive. Moreover, the Potency entry in [3], in test [5] and in test [8] was “inactive” throughout.
Turning to `CCC1(c2ccccc2)C(=O)N(COC)C(=O)N(COC)C1=O`, the compound was called inactive in test [2]. The Potency result in test [3] is “inactive”.
As to `CN1C(=O)COc2c(C(=O)NC3CN4CCC3CC4)cc(Cl)cc21` (stereo unspecified), the compound was classed as inactive in [2]. Besides, in [3], the Potency result was “inactive”.
With `CC(C)(C)c1ccc(O)cc1`, the outcome in [2] was inactive. Further, the Potency entry in test [3] is “inactive”.
In the case of `O=C1Nc2ccc(Cl)cc2C(c2ccccc2)=NC1O` (stereo unspecified), the outcome in test [2] and in [4] was inactive. The Potency result in [3] is “inactive”.
As for `CN1CCC(O)(c2ccc(F)cc2)C(C(=O)c2ccc(F)cc2)C1` (stereo unspecified), the Potency result in test [1] and in [3] was “inactive” throughout. Further, the result in test [4] was inactive.
Take `CC(C)N(CCC(C(N)=O)(c1ccccc1)c1ccccn1)C(C)C` (stereo unspecified): the Potency entry in test [5] and in [8] was “inactive” throughout. Besides, the compound was called inactive in [6], in test [9] and in test [7].
As to `O=C1c2ccccc2C(=O)c2ccccc21`, in test [2], the compound was classed as inactive. For the same compound, in test [3], the Potency result was “inactive”.
With `Nc1ccccc1C(=O)O`, the outcome in [2] was inactive.
Consider `CC(NC(C)(C)C)C(=O)c1cccc(Cl)c1` (stereo unspecified), for which the Potency entry in test [5] and in test [8] was “inactive” each time. The compound was classed as inactive in test [6], in [9] and in test [7].
`NC(=O)CC[C@@H]1NC(=O)[C@H](Cc2ccccc2)NC(=O)[C@H](Cc2ccc(O)cc2)NC(=O)[C@@H](N)CSSC[C@@H](C(=O)N2CCC[C@H]2C(=O)N[C@@H](CCCN=C(N)N)C(=O)NCC(N)=O)NC(=O)[C@H](CC(N)=O)NC1=O`: the Potency result in [3] is “inactive”.
Still for that read-out and setting: as for `COCCCOc1ccnc(CS(=O)c2nc3ccccc3[nH]2)c1C` (stereo unspecified), the entry is “inactive”; as for `Cn1c(=O)c2[nH]cnc2n(C)c1=O`, “inactive”.
For the compound `C=C(C)[C@H]1CN[C@H](C(=O)O)[C@H]1CC(=O)O`, the outcome in test [2], in test [6], in [9] and in test [7] was inactive. Moreover, the Potency result in test [3], in test [5] and in [8] was “inactive” throughout.
Turning to `CC(C)COC(=O)c1ccc(N)cc1`, the Potency entry in [3] was “inactive”.
`C=CCc1ccc(O)c(OC)c1`: the Potency result in test [3] is “inactive”.
Take `Clc1cccc(SC2CCNCC2)n1`: the Potency entry in test [1] is “inactive”. In addition, the call in [4] was inactive.
As for `CCC1(CC)C(=O)C=CNC1=O`, in test [2], the compound was classed as inactive. In addition, the Potency result in test [3] was “inactive”.
For the compound `CC(C)C[C@H]1C(=O)N2CCC[C@H]2[C@]2(O)O[C@](NC(=O)[C@@H]3C=C4c5cccc6[nH]c(Br)c(c56)C[C@H]4N(C)C3)(C(C)C)C(=O)N12`, the Potency in [8] was 3.26 µM (active).
Consider `COP(=S)(OC)SCN1C(=O)c2ccccc2C1=O`, for which the call in test [2] and in test [4] was inactive. For the same compound, the Potency result in test [3] is “inactive”.
With `CN=C(NC#N)NCCSCc1nc[nH]c1C`, the Potency entry in [3] was “inactive”.
The same measure, in the same setting: as for `O=C(O[C@H]1CN2CCC1CC2)N1CCc2ccccc2[C@@H]1c1ccccc1`, the entry is “inactive”.
With `COc1ccc2c(c1OC)C(=O)O[C@H]2[C@@H]1c2cc3c(cc2CCN1C)OCO3`, the call in test [2], in test [4], in test [6], in [9] and in [7] was inactive. Also, the Potency result in test [3], in [5] and in [8] was “inactive” in each case.
In the case of `O=C(Nc1ccc(Br)cc1)c1cc(Br)cc(Br)c1O`, the Potency in test [1] was 11.4 µM (active). The Potency entry in [3] was “inactive”. For the same compound, in test [4], the result was inactive.
Turning to `COc1c2c(cc3c1OCO3)CCN(C)C2`, the call in test [2] was inactive. In [3], the Potency result was “inactive”.
With `CN1C(=O)NC(=O)C(C)(C2=CCCCC2)C1=O` (stereo unspecified), in test [2], the compound was classed as inactive. For the same compound, the Potency result in test [3] was “inactive”.
Consider `COP(=S)(OC)Oc1ccc(S(=O)(=O)N(C)C)cc1`, for which the call in test [2] and in [4] was inactive. The Potency entry in test [3] is “inactive”.
For the compound `CN1C(=O)C(O)N=C(c2ccccc2)c2cc(Cl)ccc21` (stereo unspecified), the compound was classed as inactive in test [2] and in test [4]. For the same compound, the Potency entry in test [3] was “inactive”.
On to `COP(=S)(OC)Oc1ccc(SC)c(C)c1`, for which the call in test [2] and in [4] was inactive.
